Key:
Details in all cases: concentration: 1 μM, replicates: in singlicate; n = 1
HASPIN = system: T1, HASPIN
T1 construct: gene GSG2

HCK = system: HCK
HIPK1 = system: HIPK1
HIPK2 = system: HIPK2
HIPK3 = system: HIPK3
HIPK4 = system: HIPK4
HPK1 = system: HPK1
HUNK = system: HUNK
ICK = system: ICK
IGF1R = system: IGF1R
IKK-alpha = system: T2, IKK-alpha
T2 construct: gene CHUK

IKK-beta = system: T3, IKK-beta
T3 construct: gene IKBKB

IKK-epsilon = system: T4, IKK-epsilon
T4 construct: gene IKBKE

INSRR = system: INSRR
INSR = system: INSR
IRAK1 = system: IRAK1
IRAK3 = system: IRAK3
IRAK4 = system: IRAK4
ITK = system: ITK
[1] = system: JAK1(JH1domain-catalytic)
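Also: KINOMEscan kinase panel screen.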

SMILES	%Inh (HASPIN) [%]	%Inh (HCK) [%]	%Inh (HIPK1) [%]	%Inh (HIPK2) [%]	%Inh (HIPK3) [%]	%Inh (HIPK4) [%]	%Inh (HPK1) [%]	%Inh (HUNK) [%]	%Inh (ICK) [%]	%Inh (IGF1R) [%]	%Inh (IKK-alpha) [%]	%Inh (IKK-beta) [%]	%Inh (IKK-epsilon) [%]	%Inh (INSRR) [%]	%Inh (INSR) [%]	%Inh (IRAK1) [%]	%Inh (IRAK3) [%]	%Inh (IRAK4) [%]	%Inh (ITK) [%]	%Inh [1] [%]
COC(=O)Nc1nc2ccc(Oc3ccc(NC(=O)Nc4cc(C(F)(F)F)ccc4F)cc3)cc2n1C.Cl [GW692089]	50	0	0	3	0	69	0	12	0	0	77	18	0	0	0	18	0	0	0	3
CCS(=O)(=O)c1ccc(OC)c(Nc2nccc(-c3c(-c4cccc(NC(=O)c5c(F)cccc5F)c4)nn4ncccc34)n2)c1 [GSK326180]	0	77	0	0	1	0	25	22	21	57	27	27	13	21	45	28	1	29	5	20
COc1cccc(NC(=O)NC2CCN(c3ccnc(Nc4cc(OC)c(OC)c(OC)c4)n3)C2)c1 (stereo not shown) [GSK1379763]	0	0	0	0	85	0	76	0	18	0	0	6	12	0	0	73	86	27	25	0
CN1CCN(Cc2cccc(-c3ccc4c(Nc5ccc(Oc6ccccc6)cc5)ccnc4c3)c2)CC1 [GW578342]	17	95.1	0	2	0	0	25	11	0	5	5	0	12	6	0	13	0	0	9	21
CC(C)(C)c1ccc2nccc(Nc3cccc(O)c3)c2c1 [GW856795]	27	60	18	50	0	0	37	0	24	0	31	0	0	0	0	0	0	0	19	0
